The values below come from PubChem BioAssay (Tox21).

Assay [1] deals with Thyrotropin receptor (Homo sapiens) (UniProt P16473). In words: qHTS assay to identify small molecule agonists of the thyroid stimulating hormone receptor (TSHR) signaling pathway (AID 1224843; calls by dose curve; further: nearly all actives have a fitted effect of over 45% in size). In outline:
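TSHR-expressing HEK293 cells (800 per well) were exposed to compounds for 30 min at room temperature. cAMP was then detected by HTRF competition with cAMP-d2 and anti-cAMP cryptate, read after 1 h at room temperature. Fifteen concentrations, triplicate.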
(Quantitative high-throughput screening tests each substance at several concentrations.)

The nature of assay [2]: qHTS assay to identify small molecule agonists of the hypoxia (HIF-1) signaling pathway - cell viability counter screen (AID 1224844; calls by dose curve; further: nearly all actives have a fitted effect of over 50% in size; further: potency means the concentration at half of the fitted maximal effect). In outline: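 Cells (HRE-bla ME-180, 2,000 per well) sat 5 hrs at 37C, got compound for 17 hrs, were read for CCF4-AM FRET, and were finally lysed with CellTiter-Glo for a 30 min room-temperature luminescence read.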
Assay [3] is described as follows: qHTS assay to identify small molecule agonists of H2AX - cell viability counter screen (AID 1224847; calls by dose curve;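 further: wild-type CHO-K1 cells; top concentration of the series differs between compounds; nearly all actives have a fitted effect of over 30% in size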). In outline: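 CHO-K1 cells plated overnight at 37C, then exposed 3 h at 37C to compounds at 15 concentrations (0.76% DMSO final). Viability by CellTiter-Glo luminescence after 30 min at room temperature.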
Assay [4] can be described thus: qHTS RealTime-Glo MT Cell Viability Assay in HepG2 cells - 24 hour (AID 1224867). Further: nearly all actives have a fitted effect of over 50% in size. Further: potency means the concentration at half of the fitted maximal effect. In outline: (§1)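 Luminescence read-out: viable HepG2 cells reduce a prosubstrate to a NanoLuc substrate, giving a signal proportional to live cell number. Reads taken at 0, 8, 16, 24, 32 and 40 h of compound exposure at 37 C.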
The nature of assay [5]: qHTS RealTime-Glo MT Cell Viability Assay in HEK293 cells - 32 hour (AID 1224868). Further: nearly all actives have a fitted effect of over 50% in size. Further: potency means the concentration at half of the fitted maximal effect. In outline: (§2)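 Nonlytic real-time viability readout: viable cells convert prosubstrate to NanoLuc substrate, giving luminescence proportional to live cell number. HEK293, 600 cells/well, compound added after 5 h, continuous culture at 37 C.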
A short description of assay [6]: A CellTox Green Cytotoxicity Assay to monitor cytotoxicity in HEK293 cells - 0 hour (AID 1224869). Further: nearly all actives have a fitted effect of over 50% in size. In outline: (§3)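 Fluorescence intensity, read at 0, 8, 16, 24, 32 and 40 h of compound treatment, reflected dye binding to DNA of dead HEK293 cells; compounds (23 nL, DMSO) were added 5 h after plating cells with reagent.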
Assay [7] can be described thus: qHTS RealTime-Glo MT Cell Viability Assay in HepG2 cells - 40 hour (AID 1224870). Further: nearly all actives have a fitted effect of over 50% in size. Further: potency means the concentration at half of the fitted maximal effect. In outline:
(§4)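 HepG2 cells mixed with RealTime-Glo MT reagents (NanoLuc plus cell-permeant prosubstrate) were seeded at 600 cells/well, incubated 5 h at 37 C/5% CO2, then pinned with compounds in DMSO; nonlytic luminescence tracked viability during 40 h treatment.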

The nature of assay [8]: A CellTox Green Cytotoxicity Assay to monitor cytotoxicity in HEK293 cells - 40 hour (AID 1224871). Further: nearly all actives have a fitted effect of over 45% in size. Further: potency means the concentration at half of the fitted maximal effect. In outline: as §3
Assay [9] is described as follows: qHTS RealTime-Glo MT Cell Viability Assay in HEK293 cells - 16 hour (AID 1224872). Put shortly:
as §2

Assay [10] can be described thus: qHTS RealTime-Glo MT Cell Viability Assay in HEK293 cells - 40 hour (AID 1224874). Further: nearly all actives have a fitted effect of over 50% in size. Further: potency means the concentration at half of the fitted maximal effect. The note with it: RealTime-Glo luminescence; max response: hits give low values. In outline: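 Viable HEK293 cells reduce a cell-permeant prosubstrate; the product diffuses out and is consumed by NanoLuc in the medium to give light. Compounds went in after a 5 h incubation and plates were read over the treatment course.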

The nature of assay [11]: A CellTox Green Cytotoxicity Assay to monitor cytotoxicity in HEK293 cells - 24 hour (AID 1224875). Further: nearly all actives have a fitted effect of over 45% in size. In outline:
as §3

Assay [12] is described as follows: A CellTox Green Cytotoxicity Assay to monitor cytotoxicity in HepG2 cells - 16 hour (AID 1224876). Further: nearly all actives have a fitted effect of over 45% in size. In outline:
(§5)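 Using 1536-well format, dye-containing HepG2 suspension was seeded, allowed 5 h at 37 C/5% CO2, dosed by pintool with compounds, positive and negative controls, and imaged for fluorescence across 40 h.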

A short description of assay [13]: qHTS RealTime-Glo MT Cell Viability Assay in HepG2 cells - 32 hour (AID 1224877). Further: nearly all actives have a fitted effect of over 55% in size. Further: potency means the concentration at half of the fitted maximal effect. In outline: as §1
Assay [14] is described as follows: A CellTox Green Cytotoxicity Assay to monitor cytotoxicity in HepG2 cells - 24 hour (AID 1224878). Further: nearly all actives have a fitted effect of over 45% in size. Further: potency means the concentration at half of the fitted maximal effect. In outline: as §5
A short description of assay [15]: qHTS assay to identify small molecule agonists of the hypoxia (HIF-1) signaling pathway (AID 1224846; active means well fitted activation curve with a large enough effect in the signal ratio in the repeat runs, not every such curve was filed as active; the % refers to the signal ratio). Put shortly:
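A low-serum medium (0.5% dialyzed FBS) holding 2,000 HRE-bla ME-180 cells per well is preincubated for 5 hrs, dosed with compounds by pintool, and kept a further 17 hrs at 37C, 5% CO2 before CCF4-AM FRET detection of beta-lactamase.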

A short description of assay [16]: qHTS assay to identify small molecule antagonists of the estrogen related receptor (ERR) signaling pathway from Tox21 library (AID 1224848). Further: nearly all actives have a fitted effect of over 50% in size. Further: potency means the concentration at half of the fitted maximal effect. In outline:
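Cells: ERR line, 2,000/well; 6 h preincubation 37 C/5% CO2. Cpd in DMSO via pin tool; 18 h, 37 C. ONE-Glo, 30 min RT, luminescence.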

Assay [17] can be described thus: qHTS assay to identify small molecule agonists of the estrogen related receptor (ERR) signaling pathway from Tox21 library (AID 1224849; calls by dose curve; further: nearly all actives have a fitted effect of over 15% in size). As to conditions: ERR reporter cell line, ONE-Glo luciferase, 18 h; at 92.4 µM (top of the series) unless noted. In outline: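 Screening used an NTP-provided ERR luciferase cell line. Compounds in DMSO were added 6 h after seeding and left 18 h at 37 C before a 30 min ONE-Glo step and luminescence reading.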

Assay [18] in a line: qHTS RealTime-Glo MT Cell Viability Assay in HepG2 cells - 8 hour (AID 1224873). Further: nearly all actives have a fitted effect of over 55% in size. Put shortly:
as §4

Assay [19] is described as follows: A CellTox Green Cytotoxicity Assay to monitor cytotoxicity in HepG2 cells - 40 hour (AID 1224879). Further: nearly all actives have a fitted effect of over 40% in size. Further: potency means the concentration at half of the fitted maximal effect. Put shortly: as §5

Values without a mark were called inactive. Records with an inconclusive call do not appear. Activity calls are given as the source filed them. Unless noted, the call rests on the fitted dose curve; in most records, active means well fitted curve in the direction sought with a large enough effect in the repeat runs; inconclusive means weak or mixed curves; inactive means no such curve, though single readings can be large; an effect the other way counts as inactive or inconclusive.
On the % scale 0 is the no-effect control and ±100 the full control effect.

Thyrotropin receptor (Homo sapiens), sequence (P16473 whole entry, looked up): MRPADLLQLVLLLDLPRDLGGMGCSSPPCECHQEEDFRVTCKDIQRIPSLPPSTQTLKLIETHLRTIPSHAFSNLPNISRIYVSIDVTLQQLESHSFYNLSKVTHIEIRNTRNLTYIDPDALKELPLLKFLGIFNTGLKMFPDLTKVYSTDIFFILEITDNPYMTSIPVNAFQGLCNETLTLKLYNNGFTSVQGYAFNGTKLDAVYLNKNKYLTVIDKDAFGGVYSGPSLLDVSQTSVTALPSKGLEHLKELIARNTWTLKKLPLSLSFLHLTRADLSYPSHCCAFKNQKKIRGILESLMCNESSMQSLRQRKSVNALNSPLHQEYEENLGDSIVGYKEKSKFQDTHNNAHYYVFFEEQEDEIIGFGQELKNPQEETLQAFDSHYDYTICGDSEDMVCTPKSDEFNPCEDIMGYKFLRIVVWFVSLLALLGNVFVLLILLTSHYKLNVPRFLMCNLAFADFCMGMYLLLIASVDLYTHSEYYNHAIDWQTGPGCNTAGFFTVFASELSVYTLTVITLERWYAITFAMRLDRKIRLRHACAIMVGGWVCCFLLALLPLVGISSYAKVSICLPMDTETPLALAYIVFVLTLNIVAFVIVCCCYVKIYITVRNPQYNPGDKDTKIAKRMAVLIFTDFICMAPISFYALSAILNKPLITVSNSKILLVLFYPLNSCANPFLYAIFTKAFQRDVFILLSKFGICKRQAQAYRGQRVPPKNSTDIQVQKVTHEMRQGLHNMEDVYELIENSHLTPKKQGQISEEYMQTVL

On to `O=C(O)c1cccnc1C(=O)O`, for which the Potency result in assay [1], in assay [2], in [3], in assay [4], in assay [5] and in assay [6] was “inactive” each time. For the same compound, the Potency result in assay [7], in [8], in [9], in assay [11], in assay [12] and in assay [13] was “inactive” in each case. Moreover, in [14], the Potency entry was “inactive”. For the same compound, the max response in assay [10] is -1.78%.
`O=C1OCCN1/N=C/c1ccc([N+](=O)[O-])o1`: the Potency entry in [1], in [2], in [3], in assay [4], in assay [6] and in assay [7] was “inactive” in each case. In addition, the Potency entry in assay [8], in assay [9], in assay [11], in [12], in assay [13] and in assay [14] was “inactive” in each case. Moreover, the outcome in assay [15] was inactive. Also, the max response in assay [10] is 2.01%.
Take `CCCCCCCCCCCC(=O)[O][Sn]([CH2]CCC)([CH2]CCC)[O]C(=O)CCCCCCCCCCC`: the Potency result in assay [1], in [2], in assay [3], in assay [16], in [6] and in assay [18] was “inactive” in each case. Moreover, the Potency entry in assay [11] and in assay [12] was “inactive” each time. Also, in assay [17], the activity change, positive = activation was -11.3% [at 42.5 µM]. Further, the Potency in [4] was 19 µM (active); in assay [5] it was 7.56 µM (active); in assay [7], 19 µM (active); in [8], 6.74 µM (active); in assay [10], 7.56 µM (active); in [13] it was 19 µM (active). Also, the Potency was 19 µM (active) in assay [14] and 16.9 µM (active) in assay [19].
In the case of `COC(=O)[C@@H]1CC2=CC(=O)CC[C@]2(C)[C@@]23O[C@@H]2C[C@@]2(C)[C@@H](CC[C@@]24CCC(=O)O4)[C@H]13`, the Potency result in assay [1], in assay [2], in [3], in assay [4], in [5] and in assay [6] was “inactive” in each case. In addition, the Potency entry in assay [7], in assay [8], in assay [9], in assay [18], in assay [11] and in assay [12] was “inactive” in each case. The Potency entry in assay [13] and in [14] was “inactive” in each case. Also, in [15], the compound was classed as inactive. Further, the max response in assay [10] is 1.85%.
For the compound `CCC(Cc1ccccc1)(C(=O)c1ccc(N2CCOCC2)cc1)N(C)C` (stereo unspecified), the Potency result in [1], in [2], in [4], in assay [6], in [7] and in assay [11] was “inactive” throughout. Further, the Potency result in [12], in assay [13], in assay [14] and in assay [19] was “inactive” throughout. In addition, in [15], the call was inactive. For the same compound, the Potency in assay [16] was 17.2 µM (active). In assay [17], the activity change, positive = activation was -33.5%.
In the case of `Cc1ccc(S(=O)(=O)NC2CCCCC2)cc1`, the Potency result in assay [1], in [2], in assay [4], in assay [6], in [7] and in assay [8] was “inactive” in each case. In addition, the Potency result in assay [9], in assay [18], in assay [11], in assay [12], in assay [13] and in assay [14] was “inactive” throughout. The Potency entry in assay [19] is “inactive”. Moreover, in assay [15], the outcome was inactive. In addition, in assay [16], the Potency is 27.1 µM (active). Also, the activity change, positive = activation in assay [17] was -34.7%.
For the compound `CCCOC(=O)c1ccc(C(=O)OCCC)nc1`, the Potency result in assay [1], in [2], in assay [3], in [4], in assay [6] and in assay [7] was “inactive” each time. For the same compound, the Potency entry in assay [8], in [9], in [18], in assay [11], in assay [12] and in assay [13] was “inactive” in each case. Further, the Potency entry in assay [14] is “inactive”. Further, in [15], the compound was called inactive. The max response in assay [10] was 7.22%.
In the case of `CC(COc1ccc(C(C)(C)C)cc1)OS(=O)OCCCl` (stereo unspecified), the Potency result in assay [1], in assay [3], in assay [4], in assay [6], in assay [7] and in assay [8] was “inactive” throughout. For the same compound, the Potency entry in assay [18], in assay [11], in assay [12], in assay [13], in assay [14] and in assay [19] was “inactive” throughout. In addition, the Potency in assay [2] was 1.75 µM (active); in assay [16], 0.614 µM (active); in assay [10], 0.391 µM (active). The call in assay [15] was inactive.
